From PubChem BioAssay (NCATS)
Records with an inconclusive call do not appear. Active and inactive are the calls of the source. Calls come from the whole dose curve; as a rule, active = well fitted inhibition curve with a large enough effect; inconclusive = small, poorly fitted or top-dose-only effect; inactive = no such curve, though single readings can be large or run the other way.

Test: Primary qHTS for small molecule stabilizers of the endoplasmic reticulum resident proteome: Secreted ER Calcium Modulated Protein (SERCaMP) assay (AID 1508630)
Settings: SH-SY5Y GLuc-SERCaMP (Gaussia luciferase released on ER calcium loss) secretion, thapsigargin, luminescence; series mostly up to 38.4 µM; activity change, negative = inhibition: at the top concentration
Summary of the method: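 The SH-SY5Y reporter protocol was run at 3 concentrations up to 38.3 uM (primary) or 11 concentrations (follow-up): 16 h compound, 100 nM thapsigargin for 4 h, then extracellular luciferase luminescence.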
% is set by controls: 0 for no effect and ±100 for the full control effect.

Structure (SMILES) | activity change, negative = inhibition | Potency
NCC1OC(O[C@H]2[C@H](O)[C@@H](OC3C(O)C(N)CC(N)C3OC3OC(CO)C(O)C(O)C3N)O[C@@H]2CO)C(N)C(O)C1O (some centres undefined) | -29% (inactive) | –
O=C1/C(=C/c2ccsc2)CC/C1=C\c1cccs1 | -15.8% (inactive) | –
C=CC(=O)c1ccc(CCCCCC)cc1 | -17.1% (inactive) | –
O=C1O/C(=C/Br)CCC1c1cccc2ccccc12 (centres undefined) | 144% (inactive) | –
CCCCCCCCCCCCCCCC(=O)NCC(COP(=O)([O-])OCC[N+](C)(C)C)OCC (centres undefined) | 5.53% (inactive) | –
C[N+](C)(CCCCCC[N+](C)(C)CCCN1C(=O)c2cccc3cccc(c23)C1=O)CCCN1C(=O)c2cccc3cccc(c23)C1=O | -43.5% (inactive) | –
C=CCc1cccc(/C=N/NC(=O)CN2CCN(Cc3ccccc3)CC2)c1O | -23.9% (inactive) | –
O=[N+]([O-])c1ccc2c(c1)S(=O)(=O)C=C2 | – | inactive
CCCC1(C)C(C#N)(C#N)C1(C#N)C#N | -19.6% (inactive) | –
Cc1ccc2c(n1)Oc1ccc(C(C)C(=O)OCC(=O)N(C)C)cc1C2 (centres undefined) | – | inactive
CCCCN1CCC(n2c(=O)[nH]c3ccccc32)CC1 | -26.1% (inactive) | –
CC(COc1ccc(/C=C/c2ccccc2)cc1)[N+](C)(C)C (centres undefined) | -16% (inactive) | –
NCCNC(=O)c1ncsc1-c1cccc(F)c1 | -28.6% (inactive) | –
CN(C)c1nc2c(Br)c(Br)c(Br)c(Br)c2[nH]1 | -25.3% (inactive) | –
C[C@@H](NC(=O)/C(C#N)=C/c1ccc(O)c(O)c1)c1ccccc1 | -0.75% (inactive) | –
CCCCCC(O)c1cccc(OCc2ccc3ccccc3n2)c1 (centres undefined) | – | inactive
O=c1[nH]c2cc(Cl)c(Cl)cc2[nH]c1=O | – | inactive
C[N+](C)(C)CC(=O)[O-] | -11.9% (inactive) | –
O=C(O)[C@@H]1C[C@H](C(=O)O)N1 | 24.1% (inactive) | –
N=c1ccn2c(n1)O[C@H]1[C@H](O)[C@@H](CO)O[C@H]12 | -13.5% (inactive) | –

Structure (SMILES) | activity change, negative = inhibition | Potency
CN(C)CCCO[C@@H]1[C@H]2OC(C)(C)O[C@H]2O[C@@H]1[C@H](O)CO | -5.07% (inactive) | –
O=C(c1cc(O)c(O)c([N+](=O)[O-])c1)c1ccccc1F | 108% (inactive) | –
CCOc1ccc2nc(S(N)(=O)=O)sc2c1 | 25.3% (inactive) | –
N=C(N)SCCc1ccc(CCSC(=N)N)cc1 | -12.3% (inactive) | –
OC[C@H]1O[C@@H](n2cnc3c(Nc4ccccc4)ncnc32)[C@H](O)[C@@H]1O | -16.6% (inactive) | –
O=C(O)CC1CC(c2ccccc2)=NO1 (centres undefined) | 37.9% (inactive) | –
CCCCCCCCCCCCCCCCCCNC(=O)OCC(COP(=O)([O-])OCC[n+]1ccsc1)OC (centres undefined) | 347% (inactive) | –
CCCn1c(=O)c2[nH]c(-c3ccc(OCC(=O)NCCN)cc3)nc2n(CCC)c1=O | -33.5% (inactive) | –
CCCCC/C=C\CC(O)/C=C/c1cccc(CC(O)CCCCO)n1 (centres undefined) | -3.85% (inactive) | –
O=C(O)/C=C/C(O)c1ccc(Cl)cc1 (centres undefined) | 4.78% (inactive) | –
COc1ccccc1CNCCCCCCNCCCCCCCCNCCCCCCNCc1ccccc1OC | – | inactive
CN1CCC[C@H]1c1cccnc1 | – | inactive
COc1cc(OC)c(/C=C2/C(=O)Nc3ccccc32)c(OC)c1 | 51% (inactive) | –
CCCCCCCCCCCCCCCCCC(=O)NCC(COP(=O)([O-])OCC[N+](C)(C)C)OCC (centres undefined) | 441% (inactive) | –
NC(=S)NCCC[C@H](N)C(=O)O | – | inactive
OCC1O[C@H]([S-])[C@H](O)[C@@H](O)[C@@H]1O.[Au+] (some centres undefined) | -4.65% (inactive) | –
Ic1ccc(N2CCN(Cc3c[nH]c4ncccc34)CC2)cc1 | – | inactive
CCc1c(C(=O)NCCc2ccc(N3CCCCC3)cc2)[nH]c2ccc(Cl)cc12 | 25.6% (inactive) | –
Cc1ccccc1CNc1ncnc2c1ncn2C1OC(CO)C(O)C1O (centres undefined) | 134% (inactive) | –
